SMILES strings stand for the structures. Inconclusive results are not listed. Values without a mark were called inactive. The source made the active and inactive calls. The call rests on the fitted dose curve; in most records, active means well fitted activation curve with a large enough effect; inconclusive means small, poorly fitted or top-dose-only effect; inactive means no such curve, though single readings can be large or run the other way.
Potency means the concentration at half of the fitted maximal effect.

The test can be described thus: qHTS assay for re-activators of p53 using a Luc reporter: Hit Validation. Further: nearly all actives have a fitted effect of over 75% in size. On activation: 0% is about no effect. As to conditions: p53-responsive luciferase reporter cells, luminescence; series mostly up to 46.1 µM; activation: at the top concentration. An excerpt: The p53 tumor suppressor plays a key role in suppression of tumorigenesis and in human carcinogenesis. It is frequently found inactivated in human cancers, mainly by point mutation. These point mutations are found in a wide variety of human cancers and a majority of them affect the DNA binding domain of the protein. The point mutations either alter native p53 conformation or abolish DNA contact. Additionally, cancer cells with p53 mutations are more resistant to chemo-radiation therapies.
In order to find activators to reactivate this important protein, a cell-based screen for p53-dependent luciferase-reporter expression was developed. A p53-null H1299 lung cancer cell line was stably co-transfected with a temperature sensitive p53 mutant, p53-A138V, and a p53-responsive BP100-luciferase reporter. This cell model has previously been characterized in a gene chip profiling experiment for p53 activation. By lowering the culture temperature from 37 deg C (mutant p53 conformation) to 32 deg C (w.t. p53 conformation), a 30-60 fold increase in activation of luciferase activity is observed. At assay temperate, 37 deg C, basal reporter expression is very low and after the addition of detection reagent, a luminescent read-out is carried out. This is the hit validation assay, confirming the hits identified from the primary screen.
NIH Chemical Genomics Center [NCGC]
NIH Molecular Libraries Probe Production Centers Network [MLPCN]
Assay Provider (PI): Yi Sung, University of Michigan at Ann Arbor
5ul of 1000 cells per well are dispensed in all wells except column 4, into white solid-bottom TC-treated Kalypsys plates. The cells are kept in Opti-MEM and supplemented with 10% FBS and dispensed using a Multidrop (Thermo). Then using the Kalypsys pin-tool, 23nl of compounds are pinned. The compounds are starting concentration at 10mM, with 1:5 dilution, 4 points, and the control compound nocodazole is pinned in column 1 at 25mM, 1:3 dilution, in duplicate, 25mM nocodazole is pinned in column 2. Please note, all concentrations are working concentrations. 5ul of 1pM purified luciferase enzyme is dispensed using the Kalypsys dispenser in column 4. Plates are incubated for 24 hrs at 37 deg C, 5% CO2, and 95% humidity. Then 4ul of the detection reagent Amplite (ABD Bioquest) is added using the Kalypsys dispenser. Plates are incubated for 10 min at ambient room temperature and are then read on the ViewLux (Perkin Elmer) using a clear filter for a luminescent read-out.
In the case of `Nc1ccccc1N=Cc1c(O)n(CCC2=CCCCC2)c(=O)[nH]c1=O`, the “activation” value is 12.5%.
For `COc1ccc(CN2CCNCC2)cc1`, the “activation” value was 19.8%.
Still for that read-out and setting: with `COc1ccc(NC(=O)C2C3CCC(O3)C2C(=O)O)c(OC)c1` (stereo unspecified) the figure was 2.6%.
`N=C1c2ccccc2CN1CC(=O)c1ccccc1`: the Potency was 20.6 µM (active).
For `Cc1cc(N2C(=O)C3CCCN3C2c2sccc2C)no1` (stereo unspecified), the “activation” value was -20.3% [at 46.1 µM, H1299 line expressing heat-sensitive Ala138Val p53].
With `O=C(c1cc2c(s1)CCCC2)N1CCC2(CC1)OCCO2`, the “activation” value is 33.3%.
Same read-out and setting: for `Nc1c(C(=O)NCc2ccco2)c2nc3ccccc3nc2n1Cc1ccc(F)cc1` the value was -6.25% [at 46.1 µM, H1299 line expressing heat-sensitive Ala138Val p53]; for `O=C(N/N=C/c1c(O)n(Cc2ccccc2)c(=O)[nH]c1=O)c1ccccc1`, -38.5% [at 9.22 µM]; for `O=C(N/N=C/c1c(O)n(C2CC2)c(=S)[nH]c1=O)c1ccccc1`, -9.38%.
Same read-out and setting: with `COC(=O)C1=C(c2ccc(F)cc2OCc2ccccc2)C[C@@H]2CC[C@H]1N2C(=O)NCCOc1ccc(OC)cc1` the figure was -22.9%.
For the molecule `COC(=O)C1=C(c2cccc(C#N)c2)C[C@@H]2CC[C@H]1N2C(=O)NC1CC1`, the “activation” value is 16.7% [at 46.1 µM, H1299 line expressing heat-sensitive Ala138Val p53].

Values taken from PubChem BioAssay AID624305 (National Center for Advancing Translational Sciences (NCATS), 2012).
